The target in the experiment is CD276, Q5ZPR3.

A number with no mark means an inactive call. How the calls were made is not given here.

Sequence of CD276, Q5ZPR3 (Q5ZPR3 whole entry): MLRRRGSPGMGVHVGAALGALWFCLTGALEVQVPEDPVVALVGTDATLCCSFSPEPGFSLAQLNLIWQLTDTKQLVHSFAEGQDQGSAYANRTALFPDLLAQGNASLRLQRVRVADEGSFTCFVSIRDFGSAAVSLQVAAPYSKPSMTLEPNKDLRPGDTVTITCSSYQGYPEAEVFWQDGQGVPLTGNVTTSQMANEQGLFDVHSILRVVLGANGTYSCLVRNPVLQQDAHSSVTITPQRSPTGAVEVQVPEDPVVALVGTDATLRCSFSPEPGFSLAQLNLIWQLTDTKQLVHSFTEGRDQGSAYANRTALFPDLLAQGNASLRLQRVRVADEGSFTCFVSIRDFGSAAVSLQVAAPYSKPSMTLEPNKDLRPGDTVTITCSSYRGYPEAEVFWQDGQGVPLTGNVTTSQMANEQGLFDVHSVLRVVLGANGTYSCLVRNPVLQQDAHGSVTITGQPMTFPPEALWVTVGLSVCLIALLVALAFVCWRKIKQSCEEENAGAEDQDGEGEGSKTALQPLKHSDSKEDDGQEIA

B1: design_610_f34cc193-997c-4684-af32-2a8002718429_1045_dldesign_0_cycle1_af2pred (protein)
chain: MTPGELGELALEALRLAAEAARLAAEDPRFAPAAAAFRAAFIEIARGGDPEEALRLYEEGLRLYEAALAAWRAA
With B1, the “binding in a display sort” value was “not found”.

B2: design_610_f34cc193-997c-4684-af32-2a8002718429_1156_dldesign_0_cycle1_af2pred (protein)
chain: NPLVKQAEKNYKKAKEMAELGLASTDPLAIRSYAAFGDSLYNNAAELLKKAGKEEEAKKVEAEGEEKKAALLAKAKAAA
Regarding B2, the “binding in a display sort” value is “not found”.

B3: design_611_394c5ea9-a0d3-47c4-9d48-89ba6a28fdd0_637_dldesign_0_cycle1_af2pred (protein)
chain: SEETKEVAEAAVNAAEQAIKLAKELGDKEIEEKAKKLKEEAKKAAKKGAEALPEAKKLAREAFTLAAKALALYAKAKA
On to B3, for which the “binding in a display sort” value was “not found”.

B4: design_610_f34cc193-997c-4684-af32-2a8002718429_1172_dldesign_0_cycle1_af2pred (protein)
chain: LTEEEAKKLLADAKQLLELAEAALADPRFARTAITAADQAAALAKEAAKHPKVAAEAKALAARAEEVRKAAEEAAA
In the case of B4, the “binding in a display sort” value is “not found”.

B5: design_610_f34cc193-997c-4684-af32-2a8002718429_1191_dldesign_0_cycle1_af2pred (protein)
chain: AEATGQAYADILVQSARSLAAAGASPEDVVQAMDSIAQAAIDELGEEGKKYAAKGAEKAAEEVKKLNPEAAKAVAKRAEELKKQA
Regarding B5, the “binding in a display sort” value is “not found”.

B6: design_610_f34cc193-997c-4684-af32-2a8002718429_1084_dldesign_0_cycle1_af2pred (protein)
chain: SAAQQAKQKALELFEQAAKLAAKYDPKAAEKFNKAKEALQAGDLGGALKYATEGVNILAKNASQEAADEVRAIATQGLISYAQAQILA
Regarding B6, the “binding in a display sort” value was “not found”.

B7: design_611_394c5ea9-a0d3-47c4-9d48-89ba6a28fdd0_577_dldesign_0_cycle1_af2pred (protein)
chain: VAAQLAAAQAKVDDVTAKVAEAKAAAKADPAEGVKIANATIGAAIDAMKAAKTYPPEVAAAAIAALSAQLAEASKIAISAQAKLDA
In the case of B7, the “binding in a display sort” value is “not found”.

B8: design_610_f34cc193-997c-4684-af32-2a8002718429_661_dldesign_0_cycle1_af2pred (protein)
chain: AKAQAEAQLAQGQKLLEQAKKNLASGKNAVAALSNARGAYVLFQGAAYIAAKTDPELAKKAKEAAKQAEELAKQAQAAIAAA
As to B8, the “binding in a display sort” value was “not found”.

B9: design_610_f34cc193-997c-4684-af32-2a8002718429_2276_dldesign_0_cycle1_af2pred (protein)
chain: AAAAAAAAAEAAARAARAKEVGQKTLDAVAARAKELGARSPALGEAEQLRLKSTAAVLAGDEAAAKAYAAQAGAILAAA
In the case of B9, the “binding in a display sort” value was “not found”.

B10: design_610_f34cc193-997c-4684-af32-2a8002718429_1816_dldesign_0_cycle1_af2pred (protein)
chain: AEAEALAAQARAHAHKALQEVSLGGDQAEADAHLAKAEEYAAQAKALDPEIGAQTQKIIDQYKALMAQAR
Regarding B10, the “binding in a display sort” value is “not found”.

B11: design_610_f34cc193-997c-4684-af32-2a8002718429_743_dldesign_0_cycle1_af2pred (protein)
chain: EEEEKKKKAKEYVEKAKKLAEQAAKSTVEQAHQYLGQAVELAAKVHELGVLPEEANKVLAQASANALALA
As for B11, the “binding in a display sort” value is “not found”.

B12: design_610_f34cc193-997c-4684-af32-2a8002718429_532_dldesign_0_cycle1_af2pred (protein)
chain: MPQAEQAAQAAAKSGESLMKLAESIWSSTPEYRKAHKESILGALEVARDLYEYAAKQGGEEYKKKAEEAKAKYKEVKETL
As to B12, the “binding in a display sort” value is “not found”.

B13: design_610_f34cc193-997c-4684-af32-2a8002718429_2230_dldesign_0_cycle1_af2pred (protein)
chain: SADQAEKQKLLAKFNEVSGEALELMEELTKAGDYETVQQVSRLLGQANGLAVAATDAATAKAALKVAEEALKLAKEALKKA
B13: the “binding in a display sort” value is “not found”.

B14: design_610_f34cc193-997c-4684-af32-2a8002718429_692_dldesign_0_cycle1_af2pred (protein)
chain: SAARAAAAAAVHAKVYAVLEKQAEEALKKAAEVAKKLGDEKFYKEAKKEAEEAKKLAKESPGEGLKAITELKQKVKEAAKKAEA
In the case of B14, the “binding in a display sort” value is “not found”.

B15: design_610_f34cc193-997c-4684-af32-2a8002718429_742_dldesign_0_cycle1_af2pred (protein)
chain: MERAEKLIEKVKEIASLPKSKEEEQEELALKVAEEAAKLTPEEQQKVIQAMLEYAEKSGSTALLRGANRIFAA
On to B15, for which the “binding in a display sort” value is “not found”.

B16: design_611_394c5ea9-a0d3-47c4-9d48-89ba6a28fdd0_498_dldesign_0_cycle1_af2pred (protein)
chain: AAAATLAQVKELIAQAKADPANAAALLSQAIRLAVTTAIAAAAAGDTAAAVALSQAAIEAMKALDEVSKAA
For B16, the “binding in a display sort” value is “not found”.

B17: design_611_394c5ea9-a0d3-47c4-9d48-89ba6a28fdd0_264_dldesign_0_cycle1_af2pred (protein)
chain: AADEAAKKAIKQLKASVEAAARNARALAGSPDAPRAVKALKELAKVAAEGALGIAKATKDPEVAKEAKKAAEEIKKIAEETAKEIEA
Take B17: the “binding in a display sort” value was “not found”.

B18: design_610_f34cc193-997c-4684-af32-2a8002718429_1837_dldesign_0_cycle1_af2pred (protein)
chain: NQVAAIAAANQALGERAYAEGLALYAADPEANREAARAAFVRAYAYFNAAAGAAIVLGDAAAAAAAQAKAEEAKAHAEALKA
B18: the “binding in a display sort” value was “not found”.

B19: design_610_f34cc193-997c-4684-af32-2a8002718429_328_dldesign_0_cycle1_af2pred (protein)
chain: MEAAKAAVEAARAEADALLAAAEASPDPGEATALAVDALRTVSAARREIEATYGPEAGALADAVLAEVRARVAALNRRLIA
With B19, the “binding in a display sort” value is “not found”.

B20: design_610_f34cc193-997c-4684-af32-2a8002718429_954_dldesign_0_cycle1_af2pred (protein)
chain: MEEAKEKAEEAKKEAKEAIEKLRKVAEKAKAHPDGAEIQRRVDIAVAAVKGLLKNAEASPNPEDSLKIYEVAKELAEAERERVEAILK
With B20, the “binding in a display sort” value is “not found”.

B21: design_610_f34cc193-997c-4684-af32-2a8002718429_2398_dldesign_0_cycle1_af2pred (protein)
chain: AAAEIARRTVEAGVRQAFAASPEEAERLAENLAKIVEGLAGPEVGERVREIVREGLRLAEKFPEYREEIAEETAERAAELVYEALS
In the case of B21, the “binding in a display sort” value was “not found”.

B22: design_610_f34cc193-997c-4684-af32-2a8002718429_489_dldesign_0_cycle1_af2pred (protein)
chain: EKEKKIKELLEKGLEKMKKAAELTGDPGMQTYLKMAENNVKTNSPKDAAKINAELAKIAAGHAASLDPEAAKLVEEAYKLFKEAAKL
Take B22: the “binding in a display sort” value is “not found”.

B23: design_610_f34cc193-997c-4684-af32-2a8002718429_938_dldesign_0_cycle1_af2pred (protein)
chain: SPQAELDAFLGETLETSREISAILEKNRDKVPEEVRNKISDLLNKALSYASKAALGVDPEGAAKAKKYLEEAKKLTEEAVKLA
Regarding B23, the “binding in a display sort” value is “not found”.

B24: design_610_f34cc193-997c-4684-af32-2a8002718429_895_dldesign_0_cycle1_af2pred (protein)
chain: SSAEALARRTAEAMVRLAERRIREAAEEGLEKARETAEKWARFAEEALPPEVGAETAKRIREAAERIVRRKEEE
On to B24, for which the “binding in a display sort” value was “not found”.

B25: design_611_394c5ea9-a0d3-47c4-9d48-89ba6a28fdd0_579_dldesign_0_cycle1_af2pred (protein)
chain: DAAAQSKALQAQVAQAQALVEQARAAAADPARARALALQAFRQAQAVNRQAIALGDTATAAAAGEVMVAAARVLAA
In the case of B25, the “binding in a display sort” value was “not found”.

B26: design_610_f34cc193-997c-4684-af32-2a8002718429_1271_dldesign_0_cycle1_af2pred (protein)
chain: SGRVRQAQRLVEMAEELVETGEKEEAEKGKQLADAARALAEEALRRGDDPEAAKEVLERAKEVEKRAEEAIKA
Take B26: the “binding in a display sort” value is “not found”.

B27: design_610_f34cc193-997c-4684-af32-2a8002718429_2117_dldesign_0_cycle1_af2pred (protein)
chain: AAAAETASKAGEATIEALKAGAEAARLAEELGLDPAPYHQKAAQAIAALQAGEGSLETVTALKEELEKAAKELKEKV
For the molecule B27, the “binding in a display sort” value is “not found”.

B28: design_610_f34cc193-997c-4684-af32-2a8002718429_868_dldesign_0_cycle1_af2pred (protein)
chain: DALAKAQKQAKATAEEAKKKAEEAKAAGNSAAAQMYENGAKVAEEGAKGDLKTVKAAIERGKTLIKAGDAIAAA
B28: the “binding in a display sort” value is “not found”.

B29: design_611_394c5ea9-a0d3-47c4-9d48-89ba6a28fdd0_592_dldesign_0_cycle1_af2pred (protein)
chain: DALKLIEAAAKLAKKIGLEEAAKLAEEAAKLLATGDPEAAGQGVLLLSKAYALAAADPKAAEAAALLRAALAAAAKEAIALARAAR
Turning to B29, the “binding in a display sort” value was “not found”.

B30: design_610_f34cc193-997c-4684-af32-2a8002718429_1550_dldesign_0_cycle1_af2pred (protein)
chain: SAAIQEQTAKDWAAVLEAAAARSTEAGIRLARAVAEVFRDDPELAEATAAALTNAEVAAALRAALEEARAAAA
Consider B30, for which the “binding in a display sort” value is “not found”.

B31: design_610_f34cc193-997c-4684-af32-2a8002718429_824_dldesign_0_cycle1_af2pred (protein)
chain: DALVAEARRLLQEAARLLGTGSAAYIAGDKAAAVAAFKEAIGLAKKALELAKAAGDEALAASAQGLIELAEGLLAAAEA
For the molecule B31, the “binding in a display sort” value was “not found”.

B32: design_610_f34cc193-997c-4684-af32-2a8002718429_921_dldesign_0_cycle1_af2pred (protein)
chain: AEAVAVAAMLGLLRNAADHPESAEKLAEIARDMALATGVPAEKVKEVFEEGARYAREKGNEEAAKIIEEKGEEAVKAAKAA
Consider B32, for which the “binding in a display sort” value was “not found”.

B33: design_610_f34cc193-997c-4684-af32-2a8002718429_291_dldesign_0_cycle1_af2pred (protein)
chain: AEERAKELAEELKELLAKAVADPSKAGEYLGRALELLAELQALAAEHPEVAPYAEEAHRALGAGNKALLAAIAA
Take B33: the “binding in a display sort” value is “not found”.

B34: design_610_f34cc193-997c-4684-af32-2a8002718429_285_dldesign_0_cycle1_af2pred (protein)
chain: LAAEVAAAEAAAAAAAAAAKALGATATAAALRAMAEDAARSTPEEAAAARDFAEAMLTVLTARLAAAKAAAA
Turning to B34, the “binding in a display sort” value was “not found”.

B35: design_610_f34cc193-997c-4684-af32-2a8002718429_2308_dldesign_0_cycle1_af2pred (protein)
chain: AAAAEAAAARLAAAKAALAAAQAKGAELAAQSPGAGIGYVWAAAVRLGETLGPEAAALAAQARAAAAAQNRALLAQSAA
As for B35, the “binding in a display sort” value was “not found”.

B36: design_611_394c5ea9-a0d3-47c4-9d48-89ba6a28fdd0_317_dldesign_0_cycle1_af2pred (protein)
chain: AEAIQKANDALQEALDYLKEMSEIAKTEKLQEAVKQIQEKVGKAAQYAIDAVKNPEKAAEYAKKAKEEAEKAKEIYEKAKKES
In the case of B36, the “binding in a display sort” value was “not found”.

B37: design_610_f34cc193-997c-4684-af32-2a8002718429_1694_dldesign_0_cycle1_af2pred (protein)
chain: AAAAAELALRSAEALLRSARENAAAGTISPEGLRGAAEVIKDLARYAGELGGPEAAARAEELIAEADAVVA
Consider B37, for which the “binding in a display sort” value was “not found”.

B38: design_610_f34cc193-997c-4684-af32-2a8002718429_1476_dldesign_0_cycle1_af2pred (protein)
chain: ARAAAIAEEAVRFANAASARALAAAVKTTPEANAQITALVVQLLEEADRARKATDPAEAEAHFEAARALAAEAEAIAAAALA
Take B38: the “binding in a display sort” value was “not found”.

Values taken from paper PMC13494018.
